# Measurements from PubChem BioAssay (NCI).
# The panel holds about 83,000 compounds, 20% with a hit somewhere; the sample as a whole holds those more often.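 Single-concentration screen, 48 h exposure, 96-well plates. Endpoint: percent growth. Below 10 = active.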 Unmarked numbers belong to inactive results. The source made the active and inactive calls.
# System: 786-0 renal
# Assay: NCI-60 one-dose screen, 48 h (100 = growth as untreated, 0 = no growth, -100 = all killed)
# Details: 10 µM unless noted
row,SMILES,growth
1,Nc1[nH]n2cc(-c3ccc(F)cc3)nc2c1N=Nc1ccc(S(N)(=O)=O)cc1,68.1%
2,O=C(Nc1ncccc1OCc1ccccc1)NC1CCCCCC1,89.6%
3,CCNc1nc(O)c(/C=C2\C=Nc3ncccc32)s1,3.02% (active)
4,Cn1cc(-c2nn3cc(-c4cccs4)nc3s2)c2cc(F)ccc21,49.2%
5,Cc1ccc(-c2nc(/C=C3/C(=O)Nc4ccc(F)cc43)c3ccccn23)cc1,112%
6,O=[N+]([O-])c1ccc(-c2cn3nc(-c4c[nH]c5ccccc45)sc3n2)cc1,103%
7,O=C(CI)NC(=O)NC(=O)NCc1ccccc1,23.9%
8,O=C(Nc1cc(Cl)ccc1O)c1cccc(Nc2ccnc(C(F)(F)F)c2)c1,49.3%
9,N#Cc1c(Nc2ccc(N3CCOCC3)cc2)nc(SCC(=O)c2ccc(Br)cc2)nc1-c1ccccc1,101%
10,COc1cc(OC)c(/C=C/C(=O)c2c(O)cc(OC)c(C3CCN(C)CC3)c2OC)c(OC)c1,-97.7% (active)
11,CCS/C(Nc1ccccc1)=C(\C#N)C(=O)Nc1ccc(OC)cc1,39.5%
12,C=CN(C(=O)N1CCN(c2cc3c(cc2F)c(=O)c(C(=O)O)cn3C2CC2)CC1)c1nc(-c2ccc(OC)cc2)cs1,30.5%
13,O=C(Nc1ccccc1[N+](=O)[O-])c1ccc(Cl)c(Cl)c1,105%
14,CCn1cc(CNc2ccc(C(=O)Nc3cc4cc(OC)c(OC)cc4c(C)n3)cc2)cn1,70.4%
15,COc1ccc2c(c1)c(-c1nc(-c3c[nH]c4ncccc34)cs1)cn2CCCN1CCOCC1,-24.3% (active)
16,C[n+]1ccc(CCc2c[nH]c3ccccc23)cc1,100%
17,CC(C)CCN(CCC(C)C)CC(O)c1cc2c(c3ccccc13)CCCC2 (stereo not given),88.8%
18,CO[C@H]1CC(=O)n2c3ccccc3c3c4c(c5c6ccccc6n1c5c32)C(=O)NC4=O,97.4%
19,COc1ccc(C2=CN3CC=CC3CC2=O)cc1 (stereo not given),88.8%
20,COc1cccc(/C=C/C(=O)c2cc3c(N)c(C(=O)Nc4cccc5ccccc45)sc3nc2C)c1,3.42% (active)

row,SMILES,growth
1,Cc1ccc(CNc2ccc3nc(CCC(C)C)[nH]c3c2)cc1,84%
2,COc1ccc(/C(C)=C(/c2ccc(OCCCN(C)C)cc2)c2ccc(OC(=O)c3ccccc3)cc2)cc1,73%
3,COC(=O)CC[C@@H]1O[C@@H](c2ccc(F)cc2)[C@@H](O)[C@H]1O,105%
4,O=C1/C=C/[C@@H](O)[C@@H]2C[C@@H](O)C[C@H]2/C=C/CCC[C@H](CCO)O1,-51.7% (active)
5,COc1cccc(-c2cc(-c3cccc(Cl)c3)c(C#N)c(=O)[nH]2)c1,88.8%
6,COc1ccc(CNc2c3ccccc3nc3ccccc23)c(OC)c1,39.1%
7,CCN(CC)c1ccc(CNc2cc(C)nc3ccccc23)cc1,79.1%
8,O=C1Nc2ccccc2/C1=C\c1c[nH]c2ccc(Br)cc12,109%
9,O=C(CCCCCNC(=O)c1cc(=O)c(O)co1)Nc1ccccc1,97.5%
10,CCOc1ccc(-n2nc(C(=O)NCc3ccccc3OC)nc2-c2cc(OC)c(OC)c(OC)c2)cc1,41.5%
11,COc1ccc(-c2nc(/C=C3\C(=O)N(C)c4ccccc43)c3ccccn23)cc1,38.3%
12,FC(F)(F)Oc1cccc(-c2cnc3ccc(-c4ccncc4)nn23)c1,21.1%
13,CCN1C(=O)N(CC)C2C1NN=c1s/c(=C3\C(=O)N(CC(C)C)c4ccccc43)c(=O)n12 (stereo not given),37.2%
14,COc1cc(OC)c(C(=O)C(CN(C)C)CN(C)C)cc1OC,7.98% (active)
15,Cc1ccc(/C=C/C(=O)c2ccc(-n3cc(CN4CCN(c5cc6c(cc5F)c(=O)c(C(=O)O)cn6C5CC5)CC4)nn3)cc2)cc1,64.9%
16,NC1(CO)COC(c2ccccc2)OC1 (stereo not given),106%
17,COc1cc(C2C(C(=O)OCc3ccccc3)=C(C)NC(C)=C2C(=O)OCc2ccccc2)cc(OC)c1OC,25.2%
18,CC1=C(CCC(C)NCc2ccc(OCCCN3CCCCC3)cc2)C(C)(C)CCC1 (stereo not given),-85.6% (active)
19,N#C/C(=C\c1ccc([N+](=O)[O-])cc1)n1nnc2cc(F)c(F)cc21,-58.4% (active)
20,CS(=O)(=O)c1ccc(NC(=O)c2ccccc2)nc1,99.1%
